# Reference: ChEMBL document CHEMBL3433997, “St. Jude Leishmania screening dataset” (2016)
# Assays:
# Assay type in all cases: functional
# [1] = molecular target: Solute carrier family 2, facilitated glucose transporter member 1 (Homo sapiens) (UniProt P11166); assay: ST_JUDE_LEISH: Cytotoxicity at 2uM final concentration against transgenic Leishmania Mexicana promastigotes LmGLUT1 that are glucose transport deficient and complemented with the human glucose transporter GLUT1. Activity is measured by DNA content using SYBR green in vitro
# Chain of Solute carrier family 2, facilitated glucose transporter member 1 (Homo sapiens) (P11166 whole entry): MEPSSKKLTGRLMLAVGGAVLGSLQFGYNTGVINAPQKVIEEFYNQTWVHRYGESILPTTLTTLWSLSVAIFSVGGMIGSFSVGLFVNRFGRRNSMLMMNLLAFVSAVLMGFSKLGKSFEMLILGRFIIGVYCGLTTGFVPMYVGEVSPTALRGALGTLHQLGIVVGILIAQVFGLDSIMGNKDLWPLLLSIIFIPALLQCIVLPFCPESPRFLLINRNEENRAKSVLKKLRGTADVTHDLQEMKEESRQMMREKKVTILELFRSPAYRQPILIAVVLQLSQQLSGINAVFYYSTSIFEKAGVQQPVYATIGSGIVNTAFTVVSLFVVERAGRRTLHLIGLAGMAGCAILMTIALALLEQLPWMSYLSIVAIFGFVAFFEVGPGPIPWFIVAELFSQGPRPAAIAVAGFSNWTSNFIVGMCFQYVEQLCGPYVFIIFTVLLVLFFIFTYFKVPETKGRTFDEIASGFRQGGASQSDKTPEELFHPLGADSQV
# [2] = molecular target: Hexose transporter 1 (Plasmodium falciparum) (UniProt O97467); assay: ST_JUDE_LEISH: Cytotoxicity at 2uM final concentration against transgenic Leishmania Mexicana promastigotes LmPfHT that are glucose transport deficient and complemented with the Plasmodium falciparum hexose transporter. Activity is measured by DNA content using SYBR green in vitro
# [3] = molecular target: Glucose transporter (Leishmania mexicana) (UniProt O61059); assay: ST_JUDE_LEISH: Cytotoxicity at 2uM final concentration against transgenic Leishmania Mexicana promastigotes LmGT2 that are glucose transport deficient and complemented with the L. Mexicana glucose transporter 2. Activity is measured by DNA content using SYBR green in vitro
SMILES,inhibition [1] [%],inhibition [2] [%],inhibition [3] [%]
COc1cc(-c2ccccc2)ccc1C(=O)Nc1ccc2c(c1)N(C)CCC2,4.93,2.53,3.05
O=C(Nc1ccccc1)Nc1cccc(-c2ccc(-c3nc4cc(C(F)(F)F)ccc4[nH]3)cc2)c1,4.43,4.53,5.45
O=C(/C=C/c1ccc(Cl)c(Cl)c1)NCCCCCN1CCC(c2n[nH]c(-c3ccccc3)c2Br)CC1,1.29,-2.38,0.22
Cc1ccc(-c2noc(=O)n2CC(=O)Nc2ccccc2-c2ccccc2)cc1,0.59,0.52,-0.17
COc1ccccc1C1CCN(C2CCC(NC(=O)/C=C/c3cc(F)c(F)cc3F)CC2)CC1 (stereo unspecified),2.17,2.98,2.21
COc1cc2nc(N3CCC(CNC(=O)c4ccc(-c5ccc(Cl)cc5)cc4)CC3)nc(N)c2cc1OC,9.23,8.03,9.81
NC(=O)c1ccc(C(=O)Nc2cccc(-c3csc(-c4nc5ccccc5[nH]4)c3)c2)cc1,9.88,8.58,8.06
C/C=C/COc1ccc2ccccc2c1CNCCCCCCCCNCc1c(OC/C=C/C)ccc2ccccc12,16.7,7.28,1.19
Cc1cccc(C=NN=c2cc(C)[nH]c3ccc(F)cc23)n1,6.63,6.71,4.02
O=C(Nc1nc2cc(S(=O)(=O)NCc3ccc(Cl)c(Cl)c3)ccc2n1CCCN1CCCC1)c1ccc(Cl)cc1,1.48,1.6,3.04
COc1cccc(CCc2nc3c(N4CCC(Cc5ccccc5)CC4)cccc3n2CC2CNCCO2)c1 (stereo unspecified),9.36,9.47,8.5
Cc1cc(NCCc2ccccc2)nc(NC(=N)Nc2cccc(Cl)c2)n1,-0.54,1.42,0.63
